# An excerpt weighted towards active compounds, which were near 1.2% of everything screened.
# Phagocyt inh: macrophage phagocytosis inhibition; AID 1029; inhibition, % at 5 µM; J774A.1 macrophage IgG-bead phagocytosis, imaging; 0.07% of 110,000 active;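 active = inhibition above the mean of the plate negative controls plus 5 SD, cut at about 13% in these data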;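 also: phagocytic index as fraction of beads internalized from green versus red external bead signal; plate controls were DMSO negative control for no effect and cytochalasin-D positive control for full effect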
# MRP reversal: reverses drug resistance mediated by MRP. H69AR cells + 2 uM doxorubicin, CellTiter-Glo, 72 h. differential viability (reversal), % at 10 µM. 0.04% of 85,000 active. AID 602;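 active = viability drop by adding the cancer drug above about 55%, with treated viability meeting a 40% cutoff, limit read from the data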;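 also: viability without doxorubicin minus viability with 2 µM doxorubicin for each compound; larger differential means the compound sensitizes cells more to doxorubicin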
# Smad3 inh: Smad3 (human) transcription factor binding inhibition; 0.29% of 88,000 active; AID 630; TR-FRET Smad3/Dy647-FoxH1 peptide binding, europium anti-His; inhibition, % at 25 µM;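 active = compounds that reduce the energy-transfer binding signal between the protein and its labelled peptide by more than half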;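 also: 0% = Smad3 plus labelled peptide maximal FRET and 100% = peptide-only background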
# Mac1 fbg inh: CD11b/CD18-fibrinogen binding inhibition; 0.54% of 93,000 active; AID 1497; inhibition, % at 10 µM; K562 CD11b/CD18 adhesion to fibrinogen, ATPlite luminescence; Mn2+ added to activate the integrin;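 active = primary inhibition of 50% or more at 10 µM, then 40% or more on retest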
# Target sequence (P05107 whole entry, looked up, other chains not shown): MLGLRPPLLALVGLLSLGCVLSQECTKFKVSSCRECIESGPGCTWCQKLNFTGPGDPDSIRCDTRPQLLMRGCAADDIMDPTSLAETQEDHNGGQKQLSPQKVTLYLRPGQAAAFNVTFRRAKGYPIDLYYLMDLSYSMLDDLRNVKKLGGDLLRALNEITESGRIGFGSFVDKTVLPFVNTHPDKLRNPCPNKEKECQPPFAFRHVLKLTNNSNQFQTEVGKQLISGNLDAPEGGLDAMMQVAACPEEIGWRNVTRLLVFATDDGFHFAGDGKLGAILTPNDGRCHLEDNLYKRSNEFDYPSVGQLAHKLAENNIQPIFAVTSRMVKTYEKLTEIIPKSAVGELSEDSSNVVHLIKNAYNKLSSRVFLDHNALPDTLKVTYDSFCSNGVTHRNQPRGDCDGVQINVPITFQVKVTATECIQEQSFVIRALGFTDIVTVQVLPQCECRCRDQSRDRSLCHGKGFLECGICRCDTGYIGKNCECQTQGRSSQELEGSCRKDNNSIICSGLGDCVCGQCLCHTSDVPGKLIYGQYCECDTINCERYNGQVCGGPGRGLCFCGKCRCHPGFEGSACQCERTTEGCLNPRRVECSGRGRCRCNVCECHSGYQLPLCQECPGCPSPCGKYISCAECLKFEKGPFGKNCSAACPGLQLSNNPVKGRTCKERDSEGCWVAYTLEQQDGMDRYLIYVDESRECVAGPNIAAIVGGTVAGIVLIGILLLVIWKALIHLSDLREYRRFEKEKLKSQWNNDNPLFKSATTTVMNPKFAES
# Mac1 fbg enh: CD11b/CD18-fibrinogen binding enhancement; P05107+P11215; K562 CD11b/CD18 adhesion to fibrinogen, ATPlite luminescence; activation, % at 10 µM; 0.07% of 93,000 active; AID 1499;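 active = 10 µM primary screen giving 50% or more activity, confirmed by 40% or more on retest at that dose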
# MRP1 act: activators of MRP-1 | viability increase, % at 10 µM | 0.61% of 140,000 active | AID 799 | H69AR cells + doxorubicin, viability rescue, CellTiter-Glo;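 active = viability gain under doxorubicin at or above a set limit, the compound median plus 3 SD, cut at about 4.7% in these data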;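 also: MRP-1 overexpressing cells given doxorubicin 25 µM after compound pretreatment; 18-22 h compound pretreatment then 72 h with doxorubicin before readout; 0% = doxorubicin-only wells and 100% = vehicle-treated cells without doxorubicin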
# Starred values were filed as active, the others as inactive; x = no result given; + = active, no number; [ ] = remark or other dose.
SMILES,Phagocyt inh,MRP reversal,Smad3 inh,Mac1 fbg inh,Mac1 fbg enh,MRP1 act
CCCNC(=O)c1oc2ccc3c(c2c1C)C(=O)CC(C)(C)O3,x,13.5,5.2,21.3,-5.1,7.1*
O=C(COC(=O)c1cccc(S(=O)(=O)N2CCc3ccccc32)c1)NC1CCS(=O)(=O)C1 (stereo unspecified),-0.2,-3.7,-2.7,-1.2,-5.1,-0.7
COC(=O)c1ccc(NC(=O)CN(Cc2ccc(Cl)cc2)S(C)(=O)=O)cc1,0.6,-4.1,-2.5,9.4,1.2,-3.3
COc1cccc(/C=N/NC(=O)CNC(=O)c2ccc3c(c2)OCCO3)c1O,-5.8,x,x,-3.7,0.6,5.9*
CC(C)(C)C(=O)[C@H]([C@@H](c1ccccc1)N1CCOCC1)N1CCOCC1,x,x,-1.3,x,x,x
C/C(Nc1ccccc1)=C(/C#N)C(N)=O,0.8,25.6,95.6*[fluorescence artefact?],-36.3,-1.1,-0.8
Cc1cccc2nc(CSC(=N)N)c(Br)n12,-4.8,x,x,2.2,-2.0,2.0
Cc1csc(C(C#N)C(=O)c2cc3ccccc3o2)n1 (stereo unspecified),x,-15.2,1.6,x,x,6.1*
CCOc1ccc(C(=O)Nc2ccccc2N2CCCC2)cc1,x,-20.3,6.9,x,x,-2.4
O=C(NC(=S)Nc1ccccc1N1CCCCC1)c1ccc(-c2cccc([N+](=O)[O-])c2)o1,1.9,-2.0,-0.7,-12.7,7.6,8.0*
O=C(Nc1ccccc1N1CCN(C(=O)c2ccc(Cl)cc2)CC1)c1ccc(Br)cc1,-1.2,3.6,4.5,8.5,0.0,-1.9
N#Cc1c(C(F)(F)F)cc(-c2cccc(Cl)c2)[nH]c1=O,-0.2,x,x,105.6*,-11.9,-1.5
O=C(COc1ccc(Cl)cc1)NCc1nnc2c3ccccc3c(-c3ccccc3)nn12,-7.1,x,x,20.3,2.3,5.0*
FC(F)(F)c1cnc(NNC(=S)Nc2ccccc2Cl)c(Cl)c1,-2.9,x,x,100.0*,-9.6,-3.5
Cc1cc2n(n1)C(c1ccccc1)CC(c1ccc(Br)cc1)=N2 (stereo unspecified),-5.3,x,x,x,x,5.5*
O=C(/C=C/c1ccccc1)c1cc(Br)ccc(=O)c1O,0.4,x,x,88.0*,-2.9,-2.6
O=C(O)CCn1cc(/C=C\C(=O)c2ccc(Cl)cc2)c(-c2cccc(Br)c2)n1,-10.2,x,x,53.0*,25.3,-3.7
CN(C)Cc1ccc(C(C)(C)C)cc1-c1cc(C(C)(C)C)ccc1CN(C)C,x,x,-0.7,x,x,x
O=C(O)c1ccc([N+](=O)[O-])c(P(=O)(O)O)c1,x,x,-2.0,x,x,x
COc1ccc(C[C@@H]2C(=O)N[C@H](C)C(=O)N(C)[C@@H]3Cc4ccc(cc4)Oc4cc(ccc4O)C[C@@H](C(=O)N[C@@H](C)C(=O)N[C@H](C)C(=O)N2C)N(C)C3=O)cc1,x,x,11.3,x,x,x
CCCCCCNCc1ccc(Br)cc1,-1.2,x,x,-4.9,-4.3,-3.8
O=C(O)CCCN1C(=O)/C(=C/c2ccc(-c3nc4ccccc4s3)o2)SC1=S,0.1,x,x,93.2*,40.7,0.5
COc1cccc(/C=N/NC(=O)CNC(=O)C2COc3ccccc3O2)c1O (stereo unspecified),-7.8,x,x,x,x,9.6*
CCOc1ccccc1N1CCN(c2nc3ccccc3nc2C(C#N)C(=O)OC(C)C)CC1 (stereo unspecified),x,2.3,-1.0,x,x,x
O=C(CNC(=O)c1ccc2c(c1)OCCO2)N/N=C/c1ccc(O)cc1O,-7.2,x,x,-1.9,-1.9,2.4
SMILES,Phagocyt inh,MRP reversal,Smad3 inh,Mac1 fbg inh,Mac1 fbg enh,MRP1 act
Cc1nc2ccccc2n1C(=O)c1ccccc1[N+](=O)[O-],-2.1,x,x,8.3,-0.2,-2.9
CCOC(=O)N1CCN(c2ccc(O)cc2)CC1,0.2,x,x,54.4*,-3.2,-2.5
c1ccc(OCc2nnnn2-c2ccccc2)cc1,27.0,x,x,-22.7,1.4,-0.4
O=C(O)[C@@H]1[C@H](C(=O)Nc2cccc3cccnc23)[C@@H]2CC[C@H]1O2,x,x,98.3*,x,x,x
CCOc1ccc(-n2c(N)c(C(=O)NCc3ccco3)sc2=S)cc1,x,18.1,1.0,x,x,-1.9
CC(/C=N/NC(=O)c1nn(C)c(C)c1Br)=C\c1ccccc1,0.7,x,x,x,x,7.7*
Cc1nn(C)c(C)c1CNC(=O)c1cnn2c1NC(c1ccccc1)CC2C(F)(F)F (stereo unspecified),-0.9,1.8,7.5,20.7,1.6,-3.4
CC1Oc2ccccc2N(CC(=O)N(Cc2ccccc2)Cc2ccccn2)C1=O (stereo unspecified),x,-7.9,4.4,-0.8,-2.8,-0.6
CC(=O)c1ccc(NC(=O)Nc2cccc(Cl)c2)cc1,x,-27.2,-2.3,96.8*,-6.7,-1.8

# Screening results as filed in PubChem.
